# Measured values: PubChem BioAssay (Tox21)
# Records with an inconclusive call do not appear. Calls of active or inactive are those of the source. Calls come from the whole dose curve; as a rule, active = well fitted inhibition curve with a large enough effect in the signal ratio in the repeat runs (not every such curve was filed as active); inconclusive = weak or mixed curves, or effect the other way; inactive = no such curve, though single readings can be large or run the other way; the % refers to the signal ratio.
# Target: Peroxisome proliferator-activated receptor delta (Homo sapiens) (UniProt Q03181)
# Assay: qHTS assay to identify small molecule antagonists of the peroxisome proliferator-activated receptor delta (PPARd) signaling pathway (AID 743215);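 note: cells stimulated with agonist L165041 at 300 nM final during compound exposure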
# Details: HEK293H PPARd-UAS-bla, beta-lactamase FRET ratio, antagonist, 17 h; series mostly up to 62 µM; ratio activity, negative = inhibition: at the top concentration
# Text: U.S. Tox21 Program National Center for Advancing Translational Sciences [NCATS] NIH Chemical Genomics Center [NCGC] U.S. Environmental Protection Agency [EPA] National Institutes of Environmental Health Sciences [NIEHS] National Toxicology Program [NTP] U.S. Food and Drug Administration [FDA] Tox21 Assay Overview: The peroxisome proliferator-activated receptors (PPARs) are lipid-activated transcription factors of the nuclear receptor superfamily with three distinct subtypes namely PPAR alpha, PPAR delta (PPARd) and PPAR gamma. All these subtypes heterodimerizes with Retinoid X receptor (RXR) and have different physiological functions. […] To identify the compounds that inhibit PPAR-delta signaling, GeneBLAzer PPAR delta UAS-bla HEK293H cell line (Invitrogen, Carlsbad, CA, USA) containing a beta-lactamase reporter gene under the control of an Upstream Activator Sequence (UAS) was used to screen the Tox21 compound library.
# Tox21 Assay Protocol Summary: PPARd-bla cells were dispensed at 3000 cells/5uL/well in 1536-well black wall/clear bottom plates using a Multidrop Combi (Thermo Fisher Scientific, Waltham, MA) dispenser. After the assay plates were incubated at 37 C and 5% CO2 for 5 h, 23 nL of compounds dissolved in DMSO, positive controls or DMSO only was transferred to the assay plate by a Pintool station (Kalypsys, San Diego, CA), followed by addition of 1ul L165041 (300 nM, final concentration in the wells). The assay plates were incubated at 37 C for 17 h, and then 1 uL of LiveBLAzerTM B/G FRET substrate was added using a Bioraptr Flying Reagent Dispenser (FRD) workstation (Beckman Coulter, Indianapolis, IN, USA). The assay plates were incubated at room temperature for 2 h and fluorescence intensity was measured by an Envision plate reader (PerkinElmer, Shelton, CT).
# % is set by controls: 0 for no effect and ±100 for the full control effect.
# Chain of Peroxisome proliferator-activated receptor delta (Homo sapiens) (Q03181 whole entry, looked up): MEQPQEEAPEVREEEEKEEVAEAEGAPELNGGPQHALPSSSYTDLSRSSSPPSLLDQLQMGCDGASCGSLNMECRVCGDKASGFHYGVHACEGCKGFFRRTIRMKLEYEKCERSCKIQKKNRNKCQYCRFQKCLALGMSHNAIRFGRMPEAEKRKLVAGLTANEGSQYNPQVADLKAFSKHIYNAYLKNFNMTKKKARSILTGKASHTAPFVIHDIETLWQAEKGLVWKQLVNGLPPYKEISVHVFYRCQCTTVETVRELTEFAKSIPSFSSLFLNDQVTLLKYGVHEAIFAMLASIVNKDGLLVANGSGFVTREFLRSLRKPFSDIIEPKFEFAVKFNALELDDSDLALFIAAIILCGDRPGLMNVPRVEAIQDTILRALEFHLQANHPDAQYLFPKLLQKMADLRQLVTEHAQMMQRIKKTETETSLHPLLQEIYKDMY
row,SMILES,"ratio activity, negative = inhibition"
1,Cc1cccc(C#N)c1,0.0641% (inactive)
2,Cc1cc(C)nc(Nc2ccccc2)n1,-1.01% (inactive)
3,O=[N+]([O-])c1cccc2c([N+](=O)[O-])cccc12,1.98% [at 80.4 µM] (inactive)
4,Nc1ccccc1Cl,3.09% (inactive)
5,CN1C[C@@H](NS(=O)(=O)N(C)C)C[C@@H]2c3cccc4c3c(cn4C)C[C@H]21,0.942% (inactive)
6,Nc1n[nH]c(N)n1,5% [at 80.4 µM] (inactive)
7,Nc1c(Br)cc([N+](=O)[O-])cc1[N+](=O)[O-],2.61% [at 80.4 µM] (inactive)
8,CNC(=O)Oc1c(C(C)(C)C)cc(C)cc1C(C)(C)C,12.4% (inactive)
9,CCOP(=O)(N=C1SCCS1)OCC,17.1% (inactive)
10,CC(=O)[C@H]1CC[C@H]2[C@@H]3CC[C@H]4C[C@H](O)CC[C@]4(C)[C@H]3C(=O)C[C@]12C,3.76% (inactive)
11,CCCCC(=O)Cl,-3.77% [at 80.4 µM] (inactive)
12,NC(=O)c1cc([N+](=O)[O-])cc([N+](=O)[O-])c1,1.3% (inactive)
13,CCC1(c2ccccc2)C(=O)N=C(O)NC1=O (stereo not given),6.77% (inactive)
14,COC(=O)c1ccccc1S(=O)(=O)NC(=O)N(C)c1nc(C)nc(OC)n1,1.62% [at 80.4 µM] (inactive)
15,c1coc(-c2nc3ccccc3[nH]2)c1,3.02% (inactive)
16,CCN(Cc1ccc(Cl)nc1)/C(=C/[N+](=O)[O-])NC,3.72% (inactive)
17,O=[N+]([O-])c1cccc2cccnc12,11.9% [at 80.4 µM] (inactive)
18,CC1COC2(c3ccccc3Cl)c3cc(Cl)ccc3NC(=O)CN12 (stereo not given),1.58% (inactive)
19,CC(C)NCC(O)c1ccc(N)c(C#N)c1 (stereo not given),-1.37% (inactive)
20,CC(N)=S,3.11% (inactive)

row,SMILES,"ratio activity, negative = inhibition"
1,CN1CCC(N(Cc2ccccc2)c2ccccc2)CC1,1.47% (inactive)
2,NC(=S)C(N)=S,8.63% (inactive)
3,CCCCN(CCCCO)N=O,9.98% (inactive)
4,C[N+](=O)[O-],1.64% (inactive)
5,CCOP(=S)(Oc1cnc(C(C)(C)C)nc1)OC(C)C (stereo not given),-16.2% (inactive)
6,CN(C)CCc1ccc(O)cc1,-18.8% (inactive)
7,O=C(O)c1ccc2[nH]cc(CCCCN3CC=C(c4ccccc4)CC3)c2c1,0.768% (inactive)
8,N#CC(O)c1ccccc1 (stereo not given),3.16% (inactive)
9,CN1CCC(O)(c2ccc(F)cc2)C(C(=O)c2ccc(F)cc2)C1 (stereo not given),0.484% (inactive)
10,O=C1OC(c2ccc(O)c(S(=O)(=O)O)c2)(c2ccc(O)c(S(=O)(=O)O)c2)c2c(Br)c(Br)c(Br)c(Br)c21,2.26% (inactive)
11,CC(COc1ccc(Oc2ccccc2)cc1)Oc1ccccn1 (stereo not given),-4.64% (inactive)
12,CC(=O)CC(c1ccc(Cl)cc1)c1c(O)c2ccccc2oc1=O (stereo not given),-2.76% [at 80.4 µM] (inactive)
13,O=C(O)C(Br)CBr (stereo not given),5.3% [at 80.4 µM] (inactive)
14,O=C1c2ccccc2C(=O)c2ccccc21,5.84% [at 28.9 µM] (inactive)
15,C[C@@H]1CN(C2CCC(C#N)(c3ccc(F)cc3)CC2)CC[C@]1(C(=O)O)c1ccccc1 (stereo not given in full),0.675% (inactive)
16,CCC(C)(C)c1cc(-n2nc3ccccc3n2)c(O)c(C(C)(C)CC)c1,-0.0806% [at 80.4 µM] (inactive)
17,CC(CC(C#N)(c1ccccc1)c1ccccc1)N(C)C (stereo not given),-0.635% [at 80.4 µM] (inactive)
18,CC(C)CC(N(C)C)C1(c2ccc(Cl)cc2)CCC1 (stereo not given),-4.87% (inactive)
19,COC(=O)C1=CCCN(C)C1,2.26% (inactive)
20,COc1ncc(F)c2nc(S(=O)(=O)Nc3c(F)cccc3F)nn12,6.31% (inactive)
